# MCF10A rerep – induces DNA re-replication in MCF 10a normal breast cells. 2.9% of 350,000 active. Potency, µM (series often up to 46.1 µM), without a hit: top-dose activity, positive = re-replication, usual class: activators. MCF 10A DNA re-replication, Hoechst nuclear intensity, 48 h; further: % of control where 0% means no effect; nearly all actives have a fitted effect of over 50% in size
# HT1080-NT tox – kills 2HG-producing HT-1080-NT fibrosarcoma cells; HT-1080-NT fibrosarcoma viability, CellTiter-Glo ATP luminescence, 48 h; Potency, µM (series often up to 46.1 µM), for inactives: at the top dose activity, negative = less viability, actives largely listed as cytotoxic; 1.6% of 360,000 active;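 further: NT is the 2HG producing partner of a matched IDH1 knockdown line; 0% = DMSO-treated cells and -100% = media-only wells without cells; nearly all actives have a fitted effect of over 55% in size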
#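 Compounds were tested in concentration-response format on HT-1080-NT cells for 48 hours at 37 degrees C. Cell viability came from CellTiter-Glo luminescence; curves were classified by r2, response magnitude and activity.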
# KB-V1 MDR tox – KB-V1 MDR subline cytotoxicity | KB-V1 MDR cells viability, CellTiter-Glo, 72 h | 3.4% of 400,000 active | Potency, µM (series often up to 46.1 µM), actives largely listed as cytotoxic; further: on the % scale 0 is the no-effect control and ±100 the full control effect; nearly all actives have a fitted effect of over 60% in size
#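 qHTS viability screen in drug-selected KB-V1 MDR cells: 72 h compound treatment at 37 degrees C, ATP luminescence end point.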
# KB-3-1 cytotox – kills parental KB-3-1 adenocarcinoma cells. Potency, µM (series often up to 46.1 µM), usual class: cytotoxic. 1.4% of 400,000 active. KB-3-1 viability, CellTiter-Glo ATP luminescence, 72 h; further: on the % scale 0 is the no-effect control and ±100 the full control effect; nearly all actives have a fitted effect of over 60% in size
#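 Viability of parental KB-3-1 cells, measured by CellTiter-Glo luminescence, followed a 72 h incubation at 37 °C with pinned compounds in phenol-red-free DMEM containing 10% FBS.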
# HT1080 IDH1KD tx – kills HT-1080 cells with IDH1 knockdown. HT-1080 IDH1 knockdown viability, ATP luminescence, 48 h. Potency, µM (doses to about 46.1 µM), for the others: at the highest dose activity, negative = toxicity, most hits filed as cytotoxic. 2% of 360,000 active. AID 686971;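 further: 0% = DMSO wells and -100% = cell-free medium wells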
#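 % activity derives from luminescence (CellTiter-Glo), normalised to DMSO and no-cell wells. HT-1080-IDH1KD cells, 750/well, had 48 h compound exposure at 37 °C.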
# SW480 rerep – induces DNA re-replication in SW480 colon adenocarcinoma cells | Potency, µM (doses to about 46.1 µM), inactives show top-dose re-replication activation, usual class: activators | 1.8% of 340,000 active | SW480 DNA re-replication, Hoechst DNA content imaging, 48 h; further: % of control where 0% means no effect; nearly all actives have a fitted effect of over 55% in size
#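 Per well, 250 cells were exposed to pinned compound for 48 hr. Nuclear DNA was visualised with Hoechst (40 min, 37 C) and total object intensity recorded by fluorescence scanning.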
# * hit, by the source's call; i = inactive; ? = inconclusive; · = no result shown; ! = not confirmed by another sample; [ ] = remark or other dose. Compounds with a hit are over-represented: about 7.9% of the library has one in this group of screens. The call rests on the fitted dose curve; in most records, active means well fitted curve in the direction sought with a large enough effect; inconclusive means small, poorly fitted or top-dose-only effect, or another doubt; inactive means no such curve, though single readings can be large; an effect the other way counts as inactive or inconclusive. Potency means the concentration at half of the fitted maximal effect.
SMILES,MCF10A rerep,HT1080-NT tox,KB-V1 MDR tox,KB-3-1 cytotox,HT1080 IDH1KD tx,SW480 rerep
CCC(=O)OC1(C(C)=O)CCC2C3CCC4=CC(=O)CCC4(C)C3CCC21C (centres undefined),?,-13%,i,i,-23%,12%
OCCCCc1nccc2c1[nH]c1ccccc12,9%,-3%,i,i,-17%,-8%
COc1cccc(Nc2c3c(nc4c(-c5ccccc5)c(C)nn24)CCC3)c1,21µM*,14%,18µM*,?,-5%,?
CCOC(=O)N1CCN(C(=O)CS(=O)(=O)c2cn(Cc3ccccc3C)c3ccccc23)CC1,2%,0%,?,i,-1%,0%
Cc1ccc(-c2cc(C(=O)N(Cc3ccccc3)Cc3ccco3)no2)cc1F,·,·,i,i,·,·
c1cnc(N2CCN(Cc3c[nH]c4ccccc34)CC2)nc1,13%,-19%,?,?,?,17%
Cc1cccc(C(=O)Nc2nnc(S(=O)(=O)N(C)Cc3ccc(Cl)cc3)s2)c1,·,·,i,i,·,·
CC(=O)c1cc2ccccc2c2ccccc12,·,·,i,i,·,·
CCn1c2ccccc2c2cc(NC(=O)c3ccc(C)c([N+](=O)[O-])c3)ccc21,-1%,5%,i,?,15%,-3%
CCOc1cccc(NC(=O)C2CC(=O)N(CC)C(=Nc3ccc(F)cc3)S2)c1 (centres undefined),·,·,?,i,·,·
Cc1ccc2nc(SCC(=O)c3ccccc3)nc(=O)n2c1,1%,-5%,i,i,-6%,1.8µM*
CC1=C(C)/C(=N\OS(=O)(=O)c2ccc(C)cc2)C=CC1=O,?,13µM*,?,?,6.5µM*,5.2µM*
CC(C)(C)c1ccc(OCC(=O)Nc2c(C(=O)c3ccc(F)cc3)oc3ccccc23)cc1,·,·,?,i,·,·
O=C(/C=C/c1ccc2c(c1)OCCCO2)c1ccc2ccccc2c1O,18µM*,-29%,?,i,?,2%
CCOc1ccc(NC(=O)CCc2c(C)nc3c4c(C)cc(C)nc4nn3c2C)cc1,·,·,i,i,·,·
Cc1nc(-c2ccccc2)sc1C(=O)/C=C/c1ccc(Cl)cc1,4.1µM*,8%,?,?,11%,2%
O=C(Cc1c(Sc2ccccc2)c2ccccc2n1Cc1ccccc1)NCCO,21µM*,-17%,i,i,-21%,11%
Cc1cccc(Nc2nc(N3CCCC3)nc(N3CCCC3)n2)c1,21µM*,9%,9.2µM*,i,7%,?
COc1ccccc1-c1cc2nc(-c3ccccc3)cc(N3CCN(C(=O)c4ccoc4)CC3)n2n1,·,-11%,9.2µM*,?,-27%,·
Cc1ccc2nc(-c3ccccc3)c(Cc3ccsc3)n2c1,·,1%,21µM*,?,-6%,·
Cc1ccc2[nH]c(=O)c(CN(CCc3ccccc3)Cc3nnnn3CC3CCCO3)cc2c1 (centres undefined),-8%,-4%,15µM*,i,-5%,1%
Cc1cc(NC(=O)c2c(F)cccc2F)n(-c2nc3ccccc3[nH]2)n1,12µM*,?,i,?,10µM*,8.2µM*
N#C/C(=C\c1ccncc1)c1nc2ccccc2o1,15µM*,?,i,i,?,-43%
COc1ccc(-c2cn(-c3ccc(Cl)cc3)c3[n+]2CCCCC3)cc1,?,-25%,i,9.2µM*,-24%,3%
C[C@]12CC[C@@H]3c4ccc(OC(=O)c5ccccc5)cc4CC[C@H]3[C@@H]1CC[C@@H]2O,30µM*!,-1%,21µM*,?,0%,-43%
COc1ccc(OCCC(=O)NCc2ccccc2)cc1,0%,6%,i,i,8%,0%
CCc1ccc(NC(=O)CSC2=Nc3ccccc3C3=NC(CC(=O)NCc4ccc5c(c4)OCO5)C(=O)N23)cc1 (centres undefined),·,·,i,i,·,·
COc1ccc(CCNC(=O)c2ccc(Br)o2)cc1Br,·,9%,?,i,3%,·

# Screening results deposited in PubChem by National Center for Advancing Translational Sciences (NCATS).
